Measurements from PubChem BioAssay AID686978 (National Center for Advancing Translational Sciences (NCATS), 2013).
Screen size: about 420,000 compounds; about 64,000 (15%) were called active. Another 27% or so got no clear call; they are omitted. Calls come from the whole dose curve; as a rule, active = well fitted inhibition curve with a large enough effect; inconclusive = small, poorly fitted or top-dose-only effect; inactive = flat fitted curve, though single readings scatter. The list is a sample of the results. A call without a number means that no potency is given here.

test: qHTS for Inhibitors of human tyrosyl-DNA phosphodiesterase 1 (TDP1): qHTS in cells in absence of CPT; details: DT40 Tdp1-/- hTDP1 cells, no CPT, ATP luminescence, 48 h; activity change, negative = growth inhibition: at 46.2 µM (top of the series); note: nearly all actives have a fitted effect of over 55% in size
How it was run: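 Chicken DT40 Tdp1-/- cells complemented with human TDP1, screened without camptothecin (DMSO vehicle only), 400 cells/well. Compounds pin-transferred, cells incubated at 37 °C for at least 48 hr. Growth read as ATP-dependent luminescence (CellTiter-Glo, 30 min at RT).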
Potency is the fitted concentration of half-maximal effect.

SMILES | Potency
O=C(Nc1nnc(C2CC2)s1)C1=NN(C2CCS(=O)(=O)C2)C(=O)CC1 (configuration not stated) | inactive
CCCN(CCC)S(=O)(=O)c1cc2c(cc1Br)CCN2C(=O)CC | 5.8 µM (active)
CCC(=O)c1ccc(OC(=O)/C=C/c2cc(OC)c(OC)c(OC)c2)cc1 | inactive
N#Cc1c(-c2ccccc2)cc(-c2ccccc2)nc1SCC(=O)O | inactive
CCCC(O)(CCC)C(=O)NN(C(=O)CCl)c1cccc(C)c1 | 5.8 µM (active)
Cc1cc(C(=O)O)c(S(C)(=O)=O)s1 | inactive
O=C(CCCN=C1NS(=O)(=O)c2ccccc21)OCC(=O)c1ccc(F)c(F)c1 | inactive
CCCCC(=O)N/N=C(\C)CC(=O)Nc1cc(Cl)ccc1OC | inactive
CCCNC(=O)c1cc(C2CCCCN2S(=O)(=O)c2ccc(C#N)cc2)on1 (configuration not stated) | inactive
CCCC(C)C(=O)Nc1ccc(NC(C)=O)cc1 (configuration not stated) | inactive
COc1ccc2nc(-c3ccccn3)ccc2c1 | 3.26 µM (active)
O=C(CSCc1ccc([N+](=O)[O-])cc1)Nc1cccc(C(=O)Nc2ccccc2C(=O)O)c1 | inactive
O=C(O)CCC(=O)NCc1ccc2[nH]c3c(c2c1)CCCC3 | inactive
CC(C)(C)c1ccc(C(=O)C[n+]2cccc3cc(Cl)ccc32)cc1 | 4.47 µM (active)
CCOc1ccccc1NC(=O)c1cccnc1 | inactive
Cc1ccc(C(=O)NC(=S)NCc2cccnc2)cc1 | inactive
CCOc1ccccc1C1C(C(=O)OC)=CN(C)C=C1C(=O)OC | inactive
CN(C(=N)N)c1ccc(/C=C2\C=Cc3ccccc32)cc1 | 2.82 µM (active)
CCn1cc(CN2CCC(n3nccc3NC(=O)CCCc3ccccc3)CC2)c(C)n1 | inactive
CCOC(=O)c1cn(Cc2cccc(C)c2)nn1 | inactive
CSCCC(NC(=O)COc1ccccc1)C(=O)OCC(=O)c1cc2ccccc2o1 (configuration not stated) | inactive
Cc1ccc(NC(=O)COC(=O)CN2CCSC2=O)cc1F | inactive
COc1cccc(NC(=O)C2CCN(c3cc(C)nc4c(-c5ccc(Cl)cc5)c(C)nn34)CC2)c1 | inactive
Cc1cc(Br)ccc1NC(=O)c1sc2ncn(CC(=O)N3CCN(c4ccccn4)CC3)c(=O)c2c1C | inactive
N/C(=N\OC(=O)/C=C/c1ccccc1)c1ccc(Br)cc1 | inactive
CCc1cccc(NC(=S)N(CCN(C)C)C2CCN(C(C)C)CC2)c1 | inactive

SMILES | Potency
O=C(CCc1nc(CN2CCN(S(=O)(=O)c3ccc(Cl)cc3)CC2)no1)N1CCCCC1 | inactive
COc1cccc(C(=O)Nc2ccc(N3CCN(C(=O)c4ccco4)CC3)cc2)c1 | 11.6 µM (active)
O=C(CCS(=O)(=O)Cc1ccccc1F)NCCCN1CCCCC1 | inactive
Cc1nnc(SCC(=O)N2CCOCC2)[nH]c1=O | inactive
CCc1nc2onc(C)c2c(=O)n1CC(=O)O | inactive
CC(=O)NC1CC2CCCC(C1)N2CC(=O)Nc1ccccc1 (configuration not stated) | inactive
O=C(CCc1ccc(S(=O)(=O)NC2CCCCC2)cc1)NCc1ccccc1 | inactive
Cc1ccc(/C([O-])=C(/C(=S)NCc2ccco2)[n+]2ccccc2)cc1[N+](=O)[O-] | inactive
O=C(CC1Oc2ccc(Cl)cc2NC1=O)NCc1ccccc1 (configuration not stated) | inactive
CCOc1cccc(/C(O)=C2/C(=O)C(=O)N(CCOC)C2c2ccncc2)c1 (configuration not stated) | inactive
CN(C)c1cccc2ccccc12 | inactive
Cn1nc(-c2ccccc2)c(CO)c1Sc1ccccc1 | inactive
Cc1nnc(SCC(=O)NNC(=O)c2ccc(Cl)cc2)n1CC1CCCO1 (configuration not stated) | inactive
CCOC(=O)c1cc(=O)c2ccc(OCc3ccccc3)cc2o1 | inactive
Cc1ccc(S(=O)(=O)N(C)CC(=O)OCC(=O)Nc2ccccc2)cc1 | inactive
Cc1cc(NC(=O)/C=C/C(=O)N(c2ccccc2C)C(C(=O)NC2CCCC2)c2ccc(F)cc2)no1 (configuration not stated) | 23.1 µM (active)
COc1ccc(C(=O)N2CCCCC2c2cc(C(=O)Nc3ccc(F)c(Cl)c3)no2)cc1 (configuration not stated) | 23.1 µM (active)
Cc1ccc(NC(=S)N2CCCC(c3ccccc3)=N2)cc1 | inactive
O=C(NCCCN1CCOCC1)c1cc2c(s1)CCC2 | inactive
CC(=O)Nc1ccc(S(=O)(=O)N2CCC(N(C)CCC(C)C)CC2)cc1 | inactive
O=C(NCC(c1ccco1)N1CCc2ccccc21)c1cccc(F)c1 (configuration not stated) | 11.6 µM (active)
CCOc1ccc(CN2CCC(n3nccc3NC(=O)C3CC3)CC2)cc1CO | inactive
O=C(O)CCn1c(SCc2cc(=O)n3ccccc3n2)nc2ccsc2c1=O | inactive
CCc1nnc(NC(=O)CCC(=O)O)s1 | inactive
C#CCO[C@@H]1C[C@H](n2cnc3c(=O)[nH]c(NC(=O)C(C)C)nc32)O[C@@H]1CO | inactive
CCOc1ccc(/C(O)=C2\C(=O)C(=O)N(c3ccc(OC)cc3)C2c2ccccc2[N+](=O)[O-])cc1 (configuration not stated) | inactive

SMILES | Potency
O=C(c1cnc(Cl)c(Cl)c1)N1CCN(S(=O)(=O)c2ccc(F)cc2)CC1 | inactive
CCOC(=O)c1c(NC(=O)C2CCN(S(=O)(=O)c3ccc(Cl)cc3)CC2)sc2c1CCCC2 | inactive
CCOC(=O)C1(Cc2cccc(OC)c2)CCCN(S(=O)(=O)c2cccnc2)C1 (configuration not stated) | inactive
O=C(NC(Nc1nc2ccc([N+](=O)[O-])cc2s1)(C(F)(F)F)C(F)(F)F)c1ccccc1 | 0.461 µM (active)
CC(=O)Nc1cccc(C(=O)OCC(=O)Nc2nnc(-c3ccccc3)o2)c1 | inactive
O=C(CSc1c2c(nc3ccc(Cl)cc13)CCCC2)NCc1ccco1 | 18.4 µM (active)
COc1cc(NS(=O)(=O)c2ccccc2)ccc1-n1nc(C)cc1C | inactive
CC1(C(=O)Nc2ccc3c(c2)OCCO3)CN(S(C)(=O)=O)CC(=O)N1Cc1cccc(F)c1 (configuration not stated) | inactive
CC(C)c1ccc(NC(=O)C2CCN(c3nc(-c4ccc(C(C)C)cc4)no3)CC2)cc1 | 13 µM (active)
O=S(=O)(c1ccc(Br)cc1)c1nnn2c1nc(NC1CCCCCC1)c1sccc12 | inactive
CN(C)S(=O)(=O)c1ccc(N2CCCC2)c(C(=O)Nc2cccc(F)c2)c1 | inactive
COCCn1c(=S)[nH]c2cc(C(=O)NCCc3ccc(OC)c(OC)c3)ccc2c1=O | inactive
COCCNC(=O)c1snc2ccc(Cl)cc12 | inactive
COc1ccccc1OCCCCCCN1CCN(C)CC1 | inactive
C/C(Cc1ccccc1)=N\NC(=O)CNC(=O)c1ccccc1Cl | inactive
COc1ccc(NC(=O)/C(C#N)=C\c2cc(OC)c(OCc3ccc(C(=O)O)cc3)cc2Br)cc1 | inactive
COC(=O)c1ccc2nc(-c3ccc(Cl)cc3)c(Cc3cccc(F)c3)n2c1 | 23.1 µM (active)
COc1ccc2[nH]cc(CCNc3nc(-c4cccc(NS(C)(=O)=O)c4)nc4ccccc34)c2c1 | 13 µM (active)
O=C(N/N=C/c1c[nH]c2ccccc12)c1cc2ccccc2o1 | 14.6 µM (active)
CC(C)=CCN1CCC2(CCc3ccccc32)CC1 | 20.6 µM (active)
CCSc1nc(C)nc2c1oc1ccccc12 | inactive
CN(CC(=O)O)C(=O)c1ccccc1 | inactive
COc1ccc(-n2c(SC)nc(O)cc2=O)cc1 | inactive
COc1cc2c(cc1OC)CN(CC(=O)Nc1ccc(F)cc1)CC2 | inactive
O=C(NCc1ccc(F)cc1)C(c1ccccc1)N(C(=O)c1csnn1)C1CC1 (configuration not stated) | inactive
O=P(c1ccc2c(c1)OCCO2)(N1CCOCC1)N1CCOCC1 | inactive

SMILES | Potency
Nc1ccc(C(=O)N2CCN(S(=O)(=O)c3ccc(Cl)cc3)CC2)cc1[N+](=O)[O-] | inactive
CCOC(=O)C1C(=O)NC(N2CCN(c3ccccc3)CC2)=NC1c1ccco1 (configuration not stated) | inactive
COc1ccc(CCNc2cc(C)nc3c(-c4ccc(Cl)cc4)c(C)nn23)cc1OC | 18.4 µM (active)
CCOc1ccc(S(=O)(=O)N2CCN(C(=S)NCC3CCCO3)CC2)cc1 (configuration not stated) | inactive
CCSc1nc(O)c(C(c2cccc(OC)c2)c2c(O)nc(SCC)[nH]c2=O)c(=O)[nH]1 | inactive
CCc1nc2c(OCc3ccc(Cl)cc3Cl)cccn2c1N(C)C(=O)C(C)C | 8.2 µM (active)
Cc1ccc(C)c(NC(=O)CSc2nc3c(oc4ccccc43)c(=O)n2-c2ccccc2)c1 | 10.3 µM (active)
CC(C)(C)n1nnnc1C(c1ccc(Cl)cc1)N1CCSCC1 (configuration not stated) | inactive
Cc1nc2cc(NC(=O)NCc3ccccc3)ccc2o1 | inactive
Cc1ccc(N2C(=O)C3CC3C2=O)cc1 (configuration not stated) | inactive
COc1ccc(CNC(=O)Cn2nnc(-c3ccc(S(C)(=O)=O)cc3)n2)cc1 | inactive
C#CCOc1ccc(/C=C2/C(=O)NN(c3ccccc3)C2=O)cc1OC | inactive
Cc1csc(SCC(=O)Nc2ccc(C)c(S(=O)(=O)N(C)C)c2)n1 | 18.4 µM (active)
CC(NS(=O)(=O)c1ccc(Cl)cc1)C(=O)Nc1ccc2c(c1)OCCO2 (configuration not stated) | inactive
CCCCN(CCCC)CCCNC(=O)CN1C(=O)COc2ccc(S(=O)(=O)N3CCC(C)CC3)cc21 | 9.2 µM (active)
CCOC(=O)CNC(=O)CSc1nnnn1-c1cc(C)ccc1C | inactive
COCCNC(=O)CN(Cc1ccco1)C(=O)CCC(=O)Nc1nccs1 | inactive
O=C1CCC(Cc2ccccc2)N1 (configuration not stated) | inactive
O=C(OCc1ccc([N+](=O)[O-])cc1)c1ccccn1 | inactive
Clc1ccc(-n2nnnc2CN2CCCCC2)cc1Cl | inactive
CCOc1ccccc1NC(=O)C1CCCN(C(=O)Nc2ccccc2)C1 (configuration not stated) | inactive
C=CCC1(C#N)C(=S)NC(C)=C(C(=O)OCC)C1c1ccccc1 (configuration not stated) | 29.1 µM (active)
O=C(O)C1CCCN1C1=NS(=O)(=O)c2ccccc21 (configuration not stated) | inactive
N#CC(Cc1cc2ccccc2n1S(=O)(=O)c1ccccc1)OCc1ccccc1 (configuration not stated) | inactive
